Results published in PubChem BioAssay (EPA / NIEHS).
Inconclusive results are not listed. Activity calls are given as the source filed them. The calls were made as follows, unless noted: active = hit-call score of the fitted dose curve at least 0.9, where 1 is the maximum; inactive = score below 0.9.

What was measured:
[1] = read-out: E-selectin (Homo sapiens) (UniProt P16581); experiment: BSK_3C_Eselectin: BioMAP Diversity Plus: 3C Assay for Eselectin Biomarker Activity (AID 2283015); conditions: primary human endothelial cells (HUVEC); actives raise or lower the signal;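 as to outcome: cell surface E-selectin protein quantified by ELISA 24 h after dosing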
Procedure, shortened: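 E-selectin ELISA readout, fitted bidirectionally relative to DMSO, taken 24 h post-dosing in HUVEC cultures of the 3C system. Overt cytotoxicity tracked with sulforhodamine B staining of parallel wells.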

[2] = read-out: Interleukin-1 alpha (IL1a), IL1A (gene 3552); experiment: BSK_BE3C_IL1a: BioMAP Diversity Plus: BE3C Assay for Interleukin-1 alpha (IL1a) Biomarker Activity (AID 2283016); conditions: primary human bronchial epithelial cells; actives raise or lower the signal
Procedure, shortened: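 Measured in human lung primary bronchial epithelial cells: IL-1a by ELISA at 24 h after dosing, with bidirectional fitting against DMSO.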

[3] = read-out: Monocyte Chemoattractant Protein-1 (MCP1), CCL2 (gene 6347); experiment: BSK_3C_MCP1: BioMAP Diversity Plus: 3C Assay for Monocyte Chemoattractant Protein-1 (MCP1) Biomarker Activity (AID 2283017); conditions: primary human endothelial cells (HUVEC); actives raise or lower the signal
Procedure, shortened: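 MCP-1 was measured by ELISA 24 h after dosing in primary HUVEC 3C cultures and fitted in both directions relative to DMSO; cytotoxicity was checked by SRB total-protein staining in parallel wells.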

[4] = read-out: Monocyte Chemoattractant Protein-1 (MCP1), CCL2 (gene 6347); experiment: BSK_4H_MCP1: BioMAP Diversity Plus: 4H Assay for Monocyte Chemoattractant Protein-1 (MCP1) Biomarker Activity (AID 2283018); conditions: primary human endothelial cells (HUVEC); actives raise or lower the signal
Procedure, shortened: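 Primary human umbilical vein endothelium is exposed to chemical for 24 h before MCP-1 is assayed by ELISA. Concentration-response fitted bidirectionally relative to DMSO.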

[5] = read-out: Human Leukocyte Antigen - DR isotype (HLADR), HLA-DRA (gene 3122); experiment: BSK_3C_HLADR: BioMAP Diversity Plus: 3C Assay for Human Leukocyte Antigen - DR isotype (HLADR) Biomarker Activity (AID 2283019); conditions: primary human endothelial cells (HUVEC); actives raise or lower the signal;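 as to outcome: ELISA of cell-surface HLA-DR on HUVEC 24 h after dosing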
Procedure, shortened: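 Bidirectional fitting against DMSO was applied to the HLA-DR ELISA signal from human umbilical vein endothelial cells, 24 h post-dose. Cytotoxicity came from parallel SRB total-protein staining; 3C proliferation was counted by SRB at 48 h.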

[6] = read-out: Interleukin-8 (IL8), CXCL8 (gene 3576); experiment: BSK_3C_IL8: BioMAP Diversity Plus: 3C Assay for Interleukin-8 (IL8) Biomarker Activity (AID 2283020); conditions: primary human endothelial cells (HUVEC); actives raise or lower the signal
Procedure, shortened: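 Using DMSO-treated wells as the baseline, bidirectional curve fitting was applied to ELISA-measured IL-8 from human umbilical vein endothelial cultures sampled 24 h after compound addition.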

[7] = read-out: Monokine induced gamma interferon (MIG), CXCL9 (gene 4283); experiment: BSK_3C_MIG: BioMAP Diversity Plus: 3C Assay for Monokine induced gamma interferon (MIG) Biomarker Activity (AID 2283021); conditions: primary human endothelial cells (HUVEC); actives raise or lower the signal;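 as to AC50: MIG protein level measured by immunoassay in the treated endothelial cultures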
Procedure, shortened: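 ELISA-measured MIG in dosed HUVEC 3C cultures at 24 h, analysed by bidirectional fitting with DMSO defining baseline activity.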

[8] = molecular target: human Vitamin D Receptor (VDR), VDR (gene 7421) (UniProt P11473); experiment: ATG_VDR_TRANS: Attagene TRANS-FACTORIAL HepG2 Assay for human Vitamin D Receptor (VDR) (AID 2283022; active = hit-call score of the fitted dose curve at least 0.9, where 1 is the maximum)
Procedure, shortened: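 Transactivation by an exogenous VDR-Gal4 chimera in transiently transfected HepG2 cells was measured as reporter transcript level 24 hours after chemical treatment. RT-PCR products were analysed by capillary electrophoresis and fitted in the positive direction relative to DMSO.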

[9] = BSK_3C_SRB: Viability Assessment in the BioMAP Diversity Plus: 3C Assay (AID 2283023); conditions: primary human endothelial cells (HUVEC);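 also: fitted both ways against DMSO so a hit may be signal rise or drop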
Procedure, shortened: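 Cytotoxicity readout in parallel HUVEC 3C cultures: after 24 h compound exposure, cells fixed with 10% TCA, stained with 0.1% SRB and read at 560 nm. Gain or loss relative to DMSO fitted.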

[10] = read-out: Matrix Metallopeptidase 1 (MMP1), MMP1 (gene 4312); experiment: BSK_BE3C_MMP1: BioMAP Diversity Plus: BE3C Assay for Matrix Metallopeptidase 1 (MMP1) Biomarker Activity (AID 2283024); conditions: primary human bronchial epithelial cells; actives raise or lower the signal
Procedure, shortened: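 In this multiplexed primary-cell system, human bronchial epithelium received chemicals for 24 h before an ELISA for MMP1. Values reflect bidirectional fits normalised to the DMSO baseline.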

[11] = BSK_3C_Vis: BioMAP Diversity Plus: 3C Assay for Morphology Visualization (AID 2283025); conditions: primary human endothelial cells (HUVEC);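 also: fitted both ways so gain or loss versus DMSO counts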;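 as to AC50: light microscopy image of cell morphology used as background control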
Procedure, shortened: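 Light-microscopy morphology readout, 24 h exposure, human primary umbilical vein endothelium; analysed relative to DMSO with bidirectional fitting.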

[12] = read-out: Pselectin, SELP (gene 6403); experiment: BSK_4H_Pselectin: BioMAP Diversity Plus: 4H Assay for Pselectin Biomarker Activity (AID 2283026); conditions: primary human endothelial cells (HUVEC); actives raise or lower the signal
Procedure, shortened: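 Bidirectional fits against DMSO gave the endpoint. Cells: primary human umbilical vein endothelium, chemical-treated for 24 h before ELISA detection of P-selectin.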

[13] = BSK_4H_SRB: Viability Assessment in the BioMAP Diversity Plus: 4H Assay (AID 2283027); conditions: primary human endothelial cells (HUVEC);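 also: cells exposed to compound for 24 h before staining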;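 as to AC50: curves fitted both ways versus DMSO so AC50 may be loss or gain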
Procedure, shortened: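 Cytotoxicity read-out in primary human endothelial cells: after 24 h compound exposure, cells were TCA-fixed (10%), stained with 0.1% SRB and absorbance taken at 560 nm. Values fitted in both directions relative to DMSO.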

[14] = BSK_BE3C_SRB: Viability Assessment in the BioMAP Diversity Plus: BE3C Assay (AID 2283028); conditions: primary human bronchial epithelial cells;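 as to AC50: fitted both ways so AC50 may mark signal gain or loss versus DMSO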
Procedure, shortened: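 Cytotoxicity read-out: SRB (0.1%) staining of TCA-fixed (10%) human lung bronchial epithelial cells, absorbance 560 nm, 24 h post-dosing. Curves fitted both directions relative to DMSO.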

[15] = read-out: Thrombomodulin, THBD (gene 7056); experiment: BSK_3C_Thrombomodulin: BioMAP Diversity Plus: 3C Assay for Thrombomodulin Biomarker Activity (AID 2283029); conditions: primary human endothelial cells (HUVEC); actives raise or lower the signal
Procedure, shortened: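 In a multiplexed primary-cell system, human umbilical vein endothelium received chemical and was assayed 24 h later for thrombomodulin by ELISA. Parallel cultures were SRB-stained (0.1% SRB after 10% TCA fixation, read at 560 nm) to flag cytotoxicity.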

[16] = read-out: Urokinase-type plasminogen activator receptor (uPAR), PLAUR (gene 5329); experiment: BSK_4H_uPAR: BioMAP Diversity Plus: 4H Assay for Urokinase-type plasminogen activator receptor (uPAR) Biomarker Activity (AID 2283030); conditions: primary human endothelial cells (HUVEC); actives raise or lower the signal
Procedure, shortened: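 uPAR level read by ELISA on HUVEC cultures (BioMAP 4H) 24 h post-dosing, analyzed for gain or loss relative to DMSO. Parallel SRB staining assessed overt cytotoxicity.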

[17] = read-out: Vascular endothelial growth factor receptor 2 (Homo sapiens) (UniProt P35968); experiment: BSK_4H_VEGFRII: BioMAP Diversity Plus: 4H Assay for Vascular endothelial growth factor receptor 2 (VEGFR2) Biomarker Activity (AID 2283031); conditions: primary human endothelial cells (HUVEC); actives raise or lower the signal;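 as to AC50: cell-surface VEGFR2 protein level quantified by ELISA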
Procedure, shortened: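 Measured by ELISA after 24 h of compound treatment: VEGFR2 on primary human umbilical vein endothelial cells, fitted in both directions relative to DMSO. Parallel cultures received SRB staining (560 nm) for overt cytotoxicity.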

[18] = read-out: Human Leukocyte Antigen - DR isotype (HLADR), HLA-DRA (gene 3122); experiment: BSK_BE3C_HLADR: BioMAP Diversity Plus: BE3C Assay for Human Leukocyte Antigen - DR isotype (HLADR) Biomarker Activity (AID 2283032); conditions: primary human bronchial epithelial cells; actives raise or lower the signal
Procedure, shortened: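 BioMAP BE3C format: human bronchial epithelium, 24 h compound treatment, ELISA detection of HLA-DR, with bidirectional analysis relative to DMSO.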

[19] = read-out: Vascular cell adhesion molecule 1 (VCAM1), VCAM1 (gene 7412); experiment: BSK_4H_VCAM1: BioMAP Diversity Plus: 4H Assay for Vascular cell adhesion molecule 1 (VCAM1) Biomarker Activity (AID 2283033); conditions: primary human endothelial cells (HUVEC); actives raise or lower the signal;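 as to outcome: cell-surface VCAM-1 protein measured by ELISA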
Procedure, shortened: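 In this human endothelial (HUVEC) system, biomarker ELISA was run 24 h after compound addition, and total protein in parallel wells was assessed by SRB at 560 nm; DMSO served as negative control.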

[20] = read-out: Interferon-gamma inducible Protein 10 (IP10), CXCL10 (gene 3627); experiment: BSK_BE3C_IP10: BioMAP Diversity Plus: BE3C Assay for Interferon-gamma inducible Protein 10 (IP10) Biomarker Activity (AID 2283034); conditions: primary human bronchial epithelial cells; actives raise or lower the signal
Procedure, shortened: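 BE3C cells (human bronchial epithelial, primary); 24 h exposure; ELISA for IP-10; DMSO-referenced bidirectional fit.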

Sequence of E-selectin (Homo sapiens) (P16581 whole entry, looked up): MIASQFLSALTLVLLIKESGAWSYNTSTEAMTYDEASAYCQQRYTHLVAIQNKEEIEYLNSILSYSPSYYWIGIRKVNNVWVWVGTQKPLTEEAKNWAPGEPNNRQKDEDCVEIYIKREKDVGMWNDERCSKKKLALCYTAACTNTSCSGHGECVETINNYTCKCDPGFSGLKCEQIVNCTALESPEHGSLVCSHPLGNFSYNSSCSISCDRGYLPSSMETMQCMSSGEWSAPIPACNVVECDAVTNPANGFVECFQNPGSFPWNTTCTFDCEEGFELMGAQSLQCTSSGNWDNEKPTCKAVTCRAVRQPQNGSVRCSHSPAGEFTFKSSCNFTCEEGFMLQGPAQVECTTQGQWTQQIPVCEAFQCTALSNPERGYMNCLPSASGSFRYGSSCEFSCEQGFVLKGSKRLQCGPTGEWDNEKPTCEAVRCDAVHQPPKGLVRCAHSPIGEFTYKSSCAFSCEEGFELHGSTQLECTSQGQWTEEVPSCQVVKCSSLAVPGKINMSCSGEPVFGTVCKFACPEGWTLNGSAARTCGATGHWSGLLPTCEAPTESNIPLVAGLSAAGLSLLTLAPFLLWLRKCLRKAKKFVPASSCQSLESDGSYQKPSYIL
Sequence of human Vitamin D Receptor (VDR), VDR (gene 7421) (P11473 whole entry, looked up, the tested form may be a part): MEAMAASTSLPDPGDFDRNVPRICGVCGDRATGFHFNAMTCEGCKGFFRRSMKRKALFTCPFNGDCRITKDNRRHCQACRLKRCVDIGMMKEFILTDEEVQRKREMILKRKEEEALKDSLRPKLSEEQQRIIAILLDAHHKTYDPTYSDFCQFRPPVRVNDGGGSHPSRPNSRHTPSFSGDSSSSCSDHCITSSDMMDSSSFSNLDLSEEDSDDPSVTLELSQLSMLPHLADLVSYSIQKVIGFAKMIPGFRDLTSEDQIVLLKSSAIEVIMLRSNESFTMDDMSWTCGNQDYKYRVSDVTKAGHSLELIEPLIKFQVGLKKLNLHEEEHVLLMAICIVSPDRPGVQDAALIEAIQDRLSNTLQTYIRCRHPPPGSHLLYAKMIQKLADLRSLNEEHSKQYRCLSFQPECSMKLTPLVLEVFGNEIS

## Fc1ccccc1[C@@H](F)COC1CCC(Nc2ncnc3[nH]ncc23)CC1 (stereo partly drawn)
[1]
  outcome: inactive
[2]
  outcome: inactive
[3]
  AC50: 30.2 µM (active)
[4]
  outcome: inactive
[5]
  AC50: 15.4 µM (active)
[6]
  AC50: 20 µM (active)
[7]
  outcome: inactive
[8]
  outcome: inactive
[9]
  AC50: 27.6 µM (active)
[10]
  outcome: inactive
[11]
  AC50: 39 µM (active)
[12]
  AC50: 29.2 µM (active)
[13]
  AC50: 30 µM (active)
[14]
  outcome: inactive
[15]
  outcome: inactive
[16]
  AC50: 28.2 µM (active)
[17]
  outcome: inactive
[18]
  outcome: inactive
[19]
  outcome: inactive
[20]
  outcome: inactive

## O=C1CCC(N2C(=O)c3ccccc3C2=O)C(=O)N1 (stereo not drawn)
[1]
  outcome: inactive
[2]
  outcome: inactive
[3]
  outcome: inactive
[4]
  outcome: inactive
[5]
  outcome: inactive
[6]
  outcome: inactive
[7]
  outcome: inactive
[9]
  outcome: inactive
[10]
  outcome: inactive
[11]
  outcome: inactive
[12]
  outcome: inactive
[13]
  outcome: inactive
[14]
  outcome: inactive
[15]
  outcome: inactive
[16]
  outcome: inactive
[17]
  outcome: inactive
[18]
  outcome: inactive
[19]
  outcome: inactive
[20]
  outcome: inactive

## CCCC(=O)OCC
[1]
  outcome: inactive
[2]
  outcome: inactive
[3]
  outcome: inactive
[4]
  outcome: inactive
[5]
  outcome: inactive
[6]
  outcome: inactive
[7]
  outcome: inactive
[8]
  outcome: inactive
[9]
  outcome: inactive
[10]
  outcome: inactive
[11]
  outcome: inactive
[12]
  outcome: inactive
[13]
  outcome: inactive
[14]
  outcome: inactive
[15]
  outcome: inactive
[16]
  outcome: inactive
[17]
  outcome: inactive
[18]
  outcome: inactive
[19]
  outcome: inactive
[20]
  outcome: inactive

## CC(C)CCCCCCOC(=O)c1ccc(C(=O)OCCCCCCC(C)C)c(C(=O)OCCCCCCC(C)C)c1
[1]
  outcome: inactive
[2]
  outcome: inactive
[3]
  outcome: inactive
[4]
  outcome: inactive
[5]
  outcome: inactive
[6]
  outcome: inactive
[7]
  outcome: inactive
[9]
  outcome: inactive
[10]
  outcome: inactive
[11]
  outcome: inactive
[12]
  outcome: inactive
[13]
  outcome: inactive
[14]
  outcome: inactive
[15]
  outcome: inactive
[16]
  outcome: inactive
[17]
  outcome: inactive
[18]
  outcome: inactive
[19]
  outcome: inactive

## CCc1cc(SCc2sc(-c3ccc(C(F)(F)F)cc3)nc2CN2CCN(c3ccc(OC)cc3)CC2)ccc1OCC(=O)O
[1]
  AC50: 15.2 µM (active)
[2]
  AC50: 7 µM (active)
[3]
  AC50: 12 µM (active)
[4]
  AC50: 8.42 µM (active)
[5]
  AC50: 11.4 µM (active)
[6]
  AC50: 16.7 µM (active)
[7]
  AC50: 16.9 µM (active)
[9]
  AC50: 5.75 µM (active)
[10]
  AC50: 9.73 µM (active)
[11]
  AC50: 14.5 µM (active)
[12]
  AC50: 11.3 µM (active)
[13]
  AC50: 11.8 µM (active)
[14]
  AC50: 5.19 µM (active)
[15]
  AC50: 37 µM (active)
[16]
  AC50: 16 µM (active)
[17]
  AC50: 4.8 µM (active)
[18]
  AC50: 5.41 µM (active)
[19]
  AC50: 10 µM (active)

## Cc1ccc(O)cc1
[1]
  outcome: inactive
[2]
  outcome: inactive
[3]
  outcome: inactive
[4]
  outcome: inactive
[5]
  outcome: inactive
[6]
  outcome: inactive
[7]
  outcome: inactive
[9]
  outcome: inactive
[10]
  outcome: inactive
[11]
  outcome: inactive
[12]
  outcome: inactive
[13]
  outcome: inactive
[14]
  outcome: inactive
[15]
  outcome: inactive
[16]
  outcome: inactive
[17]
  outcome: inactive
[18]
  outcome: inactive
[19]
  outcome: inactive
